Values without a mark were called inactive. Results filed as inconclusive are left out. Activity calls are given as the source filed them. Unless noted, the call rests on the fitted dose curve; in most records, active means well fitted curve in the direction sought with a large enough effect in the repeat runs; inconclusive means weak or mixed curves; inactive means no such curve, though single readings can be large; an effect the other way counts as inactive or inconclusive.

The values that follow come from PubChem BioAssay (Tox21).

A short description of test [1]: qHTS assay to identify small molecule agonists of the TGF-beta/Smad signaling pathway (AID 1346859; active means well fitted activation curve with a large enough effect in the signal ratio in the repeat runs, not every such curve was filed as active; the % refers to the signal ratio; further: series mostly up to about 77 µM). The method, boiled down: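 Read-out: fluorescence at 460 and 530 nm (405 nm excitation) after a 2 hr room-temperature incubation with beta-lactamase FRET substrate. SBE-bla HEK 293T cells had been treated with test compounds for 5 hr at 37 C.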
The target of test [2] is Thyrotropin-releasing hormone receptor (Homo sapiens) (UniProt P34981). The experiment in a line: qHTS assay to identify small molecule antagonists of the thyrotropin-releasing hormone receptor (TRHR) signaling pathway (AID 1346877; active means well fitted inhibition curve with a large enough effect in the repeat runs, not every such curve was filed as active; further: series mostly up to about 51 µM). The method, boiled down:
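HEK293/TRHR cells, 18 h, 37 °C; Ca2+ dye 2 h; cpd 5 min RT; TRH 1 nM final; fluorescence read 3 min, 1 s intervals; 15 concs, triplicate.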

The target is the same in test [3]. The experiment in a line: qHTS assay to identify small molecule agonists of the thyrotropin-releasing hormone receptor (TRHR) signaling pathway (AID 1346891; calls by dose curve;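 further: HEK293 cells expressing TRHR with calcium dye readout; series mostly up to about 58 µM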). The method, boiled down: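 HEK293/TRHR cells, 1500 per well, 18 h 37 °C; Ca dye 2 h 37 °C; pin-tool compound addition (agonist mode); kinetic fluorescence 3 min, 1 s reads; 15 concentrations, triplicate.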
Background: qHTS replaces the single test concentration by a dilution series.

A short description of test [4]: Human pregnane X receptor (PXR) small molecule agonists, qHTS cell viability counter screen (AID 1346977). Further: nearly all actives have a fitted effect of over 50% in size. In outline:
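Fluorescence read-out (CellTiter-Fluor) of viability in PXR-Luc HepG2 cells, multiplexed with the luciferase agonist read. Compounds in DMSO added after 5hr plating; 24hr total exposure at 37C, 5% CO2.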

Test [5] in a line: Caspase-3/7 induction in CHO-K1 cells by small molecules, qHTS cell viability counter screen (AID 1346979). Further: nearly all actives have a fitted effect of over 35% in size. In outline:
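CHO-K1 wt, 1,500 cells/well; 5hr pre-incubation 37C/5% CO2; compound pin transfer (DMSO); 16hr exposure; CellTiter-Fluor added, 1hr, fluorescence read.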

Test [6] is described as follows: Caspase-3/7 induction in CHO-K1 cells by small molecules, qHTS assay (AID 1346980). Further: nearly all actives have a fitted effect of over 15% in size. The method, boiled down: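 Wild-type cells were seeded at 1,500 per well and settled 5 hr at 37 C, 5% CO2, then exposed to DMSO-dissolved compounds for 17 hr. Caspase-Glo 3/7 reagent was added, and luminescence was read after 30min at room temperature.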
The nature of test [7]: Caspase-3/7 induction in HepG2 cells by small molecules, qHTS cell viability counter screen (AID 1346981). Further: series mostly up to about 92 µM; nearly all actives have a fitted effect of over 30% in size. The method, boiled down:
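Fluorescence read-out of live-cell protease activity (CellTiter-Fluor) after 1 hr with reagent. This was measured in the same wells as the caspase-3/7 luminescence, on HepG2 cells exposed to DMSO-dissolved compounds for 16 hr at 37 C.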

For test [8], the target named is Nuclear receptor subfamily 1 group I member 2 (Homo sapiens) (UniProt O75469). The experiment in a line: Human pregnane X receptor (PXR) small molecule agonists, qHTS assay (AID 1346982). Further: nearly all actives have a fitted effect of over 35% in size. In outline:
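HepG2 PXR-Luc reporter line, 5% charcoal-stripped FBS; 5 hr pre-incubation, compound (DMSO) 24 hr at 37 C/5% CO2; ONE-Glo 30 min RT; luminescence read-out.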

The target of test [9] is Nuclear receptor subfamily 1 group I member 2 (Rattus norvegicus) (UniProt Q9R1A7). The experiment in a line: Rat pregnane X receptor (rPXR) activation by small molecules, qHTS assay (AID 1346983). Further: nearly all actives have a fitted effect of over 20% in size. Particulars: rPXR luciferase reporter cells, One-Glo luminescence, 24 h; max activation: hits give high values. The method, boiled down:
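Cell-based rPXR luciferase reporter assay, 2,000 cells per well, rested 5hr at 37 C before compound addition in DMSO, then 24 hr at 37 C. One-Glo reagent was added and luminescence read after 30 min at room temperature.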

Test [10] addresses Nuclear receptor subfamily 1 group I member 2 (Homo sapiens) (UniProt O75469). The experiment in a line: CYP3A4 induction through human pregnane X receptor (PXR) by small molecules, qHTS assay (AID 1346984). Further: nearly all actives have a fitted effect of over 40% in size. In outline: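 HepG2-derived DPX-2 line carrying PXR plus a CYP3A4-promoter luciferase reporter; cells plated 5 hr, compound-exposed 24 hr at 37C. CYP3A4 activity probed with 3uM (final) Luciferin-IPA for 3hr, then luciferase read after One-Glo.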

The target is the same in test [11]. The experiment in a line: Human pregnane X receptor (PXR) activation by small molecules, qHTS assay (AID 1346985). Further: nearly all actives have a fitted effect of over 40% in size. In outline: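 DPX-2 cells (HepG2 co-transfected with a PXR response element and a CYP3A4-promoter luciferase construct) were seeded at 2,000 per well, rested 5 hr at 37C, then exposed to DMSO-dissolved compounds for 24 hr. Activation was read as luciferase luminescence.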

Test [12] addresses Cytochrome P450 2D6 (Homo sapiens) (UniProt P10635). The experiment in a line: Cytochrome P450 Family 2 Subfamily D Member 6 (CYP2D6) small molecule antagonists: luciferase reporter qHTS assay (AID 1671196). Further: series mostly up to about 120 µM; nearly all actives have a fitted effect of over 50% in size. In outline: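 Luminogenic proluciferin substrate, CYP2D6 enzyme; 10 min RT preincubation with compound, NADPH regeneration system added, 1 h RT. Stop/detection reagent, 20 min RT, luminescence read (RLU). Signal proportional to CYP activity.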
In general terms: In a reporter assay the amount or activity of a reporter protein is the signal.

Test [13] addresses Cytochrome P450 2C19 (Homo sapiens) (UniProt P33261). The experiment in a line: Cytochrome P450 Family 2 Subfamily C Member 19 (CYP2C19) small molecule antagonists: luciferase reporter qHTS assay (AID 1671197). Further: nearly all actives have a fitted effect of over 65% in size. Further: potency means the concentration at half of the fitted maximal effect. On activity change, negative = inhibition: series mostly up to about 120 µM. In outline:
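Compounds were tested on CYP2C19 activity via proluciferin conversion to luciferin. The 37C, 1 h reaction followed NADPH addition; detection reagent stopped it.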

Test [14] addresses Cytochrome P450 2C9 (Homo sapiens) (UniProt P11712). The experiment in a line: Cytochrome P450 Family 2 Subfamily C Member 9 (CYP2C9) small molecule antagonists: luciferase reporter qHTS assay (AID 1671198). Further: nearly all actives have a fitted effect of over 50% in size. Further: potency means the concentration at half of the fitted maximal effect. On activity change, negative = inhibition: series mostly up to about 120 µM. The method, boiled down:
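CYP2C9 activity was measured with a P450-Glo proluciferin substrate. Enzyme–substrate mix was held with compound for 10 min at room temperature, then NADPH regeneration solution was added for 1 h at 37C. Luciferin product was read as luminescence.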

The target in test [15] is Cytochrome P450 1A2 (Homo sapiens) (UniProt P05177). The experiment in a line: Cytochrome P450 Family 1 Subfamily A Member 2 (CYP1A2) small molecule antagonists: luciferase reporter qHTS assay (AID 1671199). Further: nearly all actives have a fitted effect of over 50% in size. Further: potency means the concentration at half of the fitted maximal effect. On activity change, negative = inhibition: series mostly up to about 120 µM. In outline:
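Luminescence readout (relative luminescence units) after luciferin detection reagent, 20 min RT. Preceded by 1 h room-temperature CYP1A2 reaction with NADPH regeneration solution following 10 min compound preincubation with enzyme and proluciferin substrate. Furafylline positive control.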

Test [16] concerns the target Voltage-gated inwardly rectifying potassium channel KCNH2 (Homo sapiens) (UniProt Q12809). The experiment in a line: Human Ether-a-go-go-Related Gene (hERG) channel small molecule antagonists: fluorescence cell-based qHTS assay (AID 1671200). The method, boiled down:
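Read-out: thallium influx as a surrogate for potassium, tracked as fluorescence (480 nm ex/540 nm em) every second for 2 min after Stimulus Buffer addition in dye-loaded hERG-U2OS cells.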
Background: hERG is a cardiac potassium channel; its block is linked to QT prolongation.

Test [17] concerns the target Cytochrome P450 3A4 (Homo sapiens) (UniProt P08684). The experiment in a line: Cytochrome P450 Family 3 Subfamily A Member 4 (CYP3A4) small molecule antagonists: luciferase reporter qHTS assay (AID 1671201). In outline:
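Luminescent readout (RLU) proportional to CYP3A4 activity, from luciferin generated off a proluciferin substrate. Enzyme–substrate mix plus compound 10 min at room temp, NADPH regeneration 1 h, detection reagent 20 min.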

A short description of test [18]: Caspase-3/7 induction in HepG2 cells by small molecules, qHTS assay (AID 1346978). Further: nearly all actives have a fitted effect of over 15% in size. The method, boiled down: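 Wild-type HepG2 cells (2,000/well) were settled 5 h at 37 C, 5% CO2, then exposed to compounds in DMSO for 17 h. Caspase-3/7 activity was read by luminescence 30 min after adding Caspase-Glo 3/7 reagent at room temperature.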
On the % scale 0 is the no-effect control and ±100 the full control effect.

Sequence of Cytochrome P450 2D6 (Homo sapiens) (P10635 whole entry, looked up): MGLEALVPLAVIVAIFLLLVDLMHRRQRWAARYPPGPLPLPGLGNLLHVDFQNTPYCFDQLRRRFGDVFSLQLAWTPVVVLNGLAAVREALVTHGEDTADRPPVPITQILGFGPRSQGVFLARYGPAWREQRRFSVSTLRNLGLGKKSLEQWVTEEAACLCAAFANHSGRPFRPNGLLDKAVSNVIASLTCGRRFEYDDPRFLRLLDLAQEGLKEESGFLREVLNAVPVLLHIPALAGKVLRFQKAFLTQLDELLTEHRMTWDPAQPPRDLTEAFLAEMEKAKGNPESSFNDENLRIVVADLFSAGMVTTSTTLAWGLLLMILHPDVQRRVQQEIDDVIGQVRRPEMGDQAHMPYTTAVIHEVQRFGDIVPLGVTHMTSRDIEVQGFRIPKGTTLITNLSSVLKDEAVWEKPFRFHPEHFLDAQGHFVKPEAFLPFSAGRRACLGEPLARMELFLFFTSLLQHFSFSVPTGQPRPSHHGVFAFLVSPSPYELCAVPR
Sequence of Cytochrome P450 3A4 (Homo sapiens) (P08684 whole entry, looked up): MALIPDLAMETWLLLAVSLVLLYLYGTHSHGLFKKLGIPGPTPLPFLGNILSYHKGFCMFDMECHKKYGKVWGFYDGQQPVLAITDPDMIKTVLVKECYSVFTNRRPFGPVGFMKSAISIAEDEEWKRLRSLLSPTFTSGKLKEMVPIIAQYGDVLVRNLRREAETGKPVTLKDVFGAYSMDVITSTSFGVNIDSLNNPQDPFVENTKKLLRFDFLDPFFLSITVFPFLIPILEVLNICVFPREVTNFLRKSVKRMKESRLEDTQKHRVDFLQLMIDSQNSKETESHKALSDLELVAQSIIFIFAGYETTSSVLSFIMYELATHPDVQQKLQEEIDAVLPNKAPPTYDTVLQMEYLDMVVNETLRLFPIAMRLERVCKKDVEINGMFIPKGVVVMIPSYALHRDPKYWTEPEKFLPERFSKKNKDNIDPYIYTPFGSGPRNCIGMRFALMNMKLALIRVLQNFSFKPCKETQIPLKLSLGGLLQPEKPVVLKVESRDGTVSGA
Sequence of Thyrotropin-releasing hormone receptor (Homo sapiens) (P34981 whole entry, looked up): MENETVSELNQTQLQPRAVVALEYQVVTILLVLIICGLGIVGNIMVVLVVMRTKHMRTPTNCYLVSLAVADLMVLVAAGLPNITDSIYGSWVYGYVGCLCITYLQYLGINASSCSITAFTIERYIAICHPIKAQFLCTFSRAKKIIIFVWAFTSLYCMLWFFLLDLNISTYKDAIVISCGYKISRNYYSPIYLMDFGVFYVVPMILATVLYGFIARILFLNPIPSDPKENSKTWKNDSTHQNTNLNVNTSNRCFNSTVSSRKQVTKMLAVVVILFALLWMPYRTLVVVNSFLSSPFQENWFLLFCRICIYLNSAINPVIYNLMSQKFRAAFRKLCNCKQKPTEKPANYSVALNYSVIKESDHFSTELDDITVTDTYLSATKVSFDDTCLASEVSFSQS
Sequence of Nuclear receptor subfamily 1 group I member 2 (Rattus norvegicus) (Q9R1A7 whole entry, looked up): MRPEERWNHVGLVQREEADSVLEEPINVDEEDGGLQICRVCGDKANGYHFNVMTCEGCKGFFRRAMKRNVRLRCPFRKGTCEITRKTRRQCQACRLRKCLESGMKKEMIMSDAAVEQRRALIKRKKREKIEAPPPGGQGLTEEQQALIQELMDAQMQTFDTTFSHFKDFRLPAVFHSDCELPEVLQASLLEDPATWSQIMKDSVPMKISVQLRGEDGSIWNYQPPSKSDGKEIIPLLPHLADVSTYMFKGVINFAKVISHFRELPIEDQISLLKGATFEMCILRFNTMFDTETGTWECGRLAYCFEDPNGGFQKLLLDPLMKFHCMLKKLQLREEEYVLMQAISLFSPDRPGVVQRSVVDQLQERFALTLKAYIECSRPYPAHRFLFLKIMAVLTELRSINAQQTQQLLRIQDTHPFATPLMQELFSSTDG
Sequence of Cytochrome P450 2C9 (Homo sapiens) (P11712 whole entry, looked up): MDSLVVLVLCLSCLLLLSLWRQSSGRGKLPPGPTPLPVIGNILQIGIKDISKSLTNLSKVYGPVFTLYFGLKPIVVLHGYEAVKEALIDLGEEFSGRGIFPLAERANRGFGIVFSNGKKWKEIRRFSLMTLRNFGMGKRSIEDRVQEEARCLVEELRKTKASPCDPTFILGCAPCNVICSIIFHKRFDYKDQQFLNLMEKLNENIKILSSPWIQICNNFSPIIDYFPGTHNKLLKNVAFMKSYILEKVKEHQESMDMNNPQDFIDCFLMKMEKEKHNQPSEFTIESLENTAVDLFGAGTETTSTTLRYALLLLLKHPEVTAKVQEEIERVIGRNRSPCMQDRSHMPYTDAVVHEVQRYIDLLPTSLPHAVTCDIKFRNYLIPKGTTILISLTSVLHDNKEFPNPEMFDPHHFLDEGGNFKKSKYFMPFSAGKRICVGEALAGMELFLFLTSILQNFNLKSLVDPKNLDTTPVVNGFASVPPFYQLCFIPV
Sequence of Cytochrome P450 2C19 (Homo sapiens) (P33261 whole entry, looked up): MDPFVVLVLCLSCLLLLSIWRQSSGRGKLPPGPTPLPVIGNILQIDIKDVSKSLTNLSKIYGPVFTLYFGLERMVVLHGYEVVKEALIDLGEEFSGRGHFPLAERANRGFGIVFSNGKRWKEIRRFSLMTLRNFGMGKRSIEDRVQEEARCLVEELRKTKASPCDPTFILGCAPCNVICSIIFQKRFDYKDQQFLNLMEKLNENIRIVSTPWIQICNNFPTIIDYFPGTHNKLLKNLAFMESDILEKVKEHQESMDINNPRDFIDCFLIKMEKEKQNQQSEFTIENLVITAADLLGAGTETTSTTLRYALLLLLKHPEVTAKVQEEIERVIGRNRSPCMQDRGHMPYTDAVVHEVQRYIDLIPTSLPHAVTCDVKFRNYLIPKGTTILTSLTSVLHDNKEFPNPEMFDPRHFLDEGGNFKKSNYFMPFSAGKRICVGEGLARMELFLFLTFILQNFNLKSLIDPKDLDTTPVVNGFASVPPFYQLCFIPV
Sequence of Voltage-gated inwardly rectifying potassium channel KCNH2 (Homo sapiens) (Q12809 whole entry, looked up): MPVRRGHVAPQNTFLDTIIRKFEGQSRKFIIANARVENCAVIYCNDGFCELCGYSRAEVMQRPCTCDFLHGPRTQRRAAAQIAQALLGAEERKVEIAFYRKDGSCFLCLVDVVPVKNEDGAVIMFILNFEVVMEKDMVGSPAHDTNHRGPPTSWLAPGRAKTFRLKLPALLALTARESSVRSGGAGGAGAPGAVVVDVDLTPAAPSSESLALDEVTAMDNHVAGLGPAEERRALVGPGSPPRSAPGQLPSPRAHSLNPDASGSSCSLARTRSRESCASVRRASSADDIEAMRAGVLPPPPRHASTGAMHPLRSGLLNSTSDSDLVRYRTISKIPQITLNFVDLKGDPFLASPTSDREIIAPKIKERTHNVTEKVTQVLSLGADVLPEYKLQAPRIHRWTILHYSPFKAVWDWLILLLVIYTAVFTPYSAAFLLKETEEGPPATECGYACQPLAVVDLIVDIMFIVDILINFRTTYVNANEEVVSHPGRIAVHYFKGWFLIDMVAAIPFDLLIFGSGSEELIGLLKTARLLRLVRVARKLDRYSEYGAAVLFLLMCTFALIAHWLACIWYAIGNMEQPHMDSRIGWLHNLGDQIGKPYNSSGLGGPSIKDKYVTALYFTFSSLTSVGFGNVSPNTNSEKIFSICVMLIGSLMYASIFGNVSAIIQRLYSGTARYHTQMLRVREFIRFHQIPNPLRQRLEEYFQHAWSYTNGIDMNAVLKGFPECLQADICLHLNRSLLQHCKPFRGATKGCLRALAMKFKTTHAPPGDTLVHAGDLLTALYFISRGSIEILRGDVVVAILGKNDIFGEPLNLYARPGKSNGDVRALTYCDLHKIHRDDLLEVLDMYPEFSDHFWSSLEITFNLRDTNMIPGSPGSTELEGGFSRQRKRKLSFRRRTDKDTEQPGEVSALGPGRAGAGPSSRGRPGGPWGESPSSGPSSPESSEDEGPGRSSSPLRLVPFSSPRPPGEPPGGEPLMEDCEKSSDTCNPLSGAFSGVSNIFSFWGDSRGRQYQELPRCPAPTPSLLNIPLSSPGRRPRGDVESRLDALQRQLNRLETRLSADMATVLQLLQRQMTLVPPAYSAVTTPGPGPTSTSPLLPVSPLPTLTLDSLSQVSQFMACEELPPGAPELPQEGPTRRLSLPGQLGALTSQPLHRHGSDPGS
Sequence of Nuclear receptor subfamily 1 group I member 2 (Homo sapiens) (O75469 whole entry, looked up): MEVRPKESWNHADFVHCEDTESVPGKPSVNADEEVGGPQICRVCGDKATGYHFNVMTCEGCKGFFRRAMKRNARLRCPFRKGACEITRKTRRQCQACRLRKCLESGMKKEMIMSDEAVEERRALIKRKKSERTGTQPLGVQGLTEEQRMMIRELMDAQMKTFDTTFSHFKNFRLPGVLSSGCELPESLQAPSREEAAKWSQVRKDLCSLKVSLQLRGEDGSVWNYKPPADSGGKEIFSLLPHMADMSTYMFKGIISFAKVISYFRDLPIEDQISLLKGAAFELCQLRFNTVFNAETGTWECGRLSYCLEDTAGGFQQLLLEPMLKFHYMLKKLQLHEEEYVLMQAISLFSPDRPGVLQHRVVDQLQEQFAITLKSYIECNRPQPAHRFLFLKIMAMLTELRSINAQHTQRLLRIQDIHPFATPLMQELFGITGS
Sequence of Cytochrome P450 1A2 (Homo sapiens) (P05177 whole entry, looked up): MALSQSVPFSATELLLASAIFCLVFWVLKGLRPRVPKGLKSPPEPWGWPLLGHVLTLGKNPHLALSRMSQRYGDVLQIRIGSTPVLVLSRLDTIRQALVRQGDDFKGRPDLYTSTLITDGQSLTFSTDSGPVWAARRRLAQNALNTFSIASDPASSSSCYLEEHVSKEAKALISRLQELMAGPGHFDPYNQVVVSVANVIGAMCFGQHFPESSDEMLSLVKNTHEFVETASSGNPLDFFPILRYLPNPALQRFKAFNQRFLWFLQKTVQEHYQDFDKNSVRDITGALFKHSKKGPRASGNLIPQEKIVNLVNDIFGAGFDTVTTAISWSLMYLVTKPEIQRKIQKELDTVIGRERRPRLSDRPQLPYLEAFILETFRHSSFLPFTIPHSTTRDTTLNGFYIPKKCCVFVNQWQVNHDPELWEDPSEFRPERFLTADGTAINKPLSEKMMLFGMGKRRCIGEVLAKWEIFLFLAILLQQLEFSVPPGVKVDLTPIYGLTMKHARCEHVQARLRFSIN

Consider `CNCCc1ccccn1`, for which the compound was called inactive in test [1], in [2], in [4], in test [6], in [7] and in test [10]. Besides, in test [11], the outcome was inactive. Also, the Potency entry in [3], in test [5], in [8], in [12], in [13] and in test [14] was “inactive” throughout. The Potency entry in test [15], in [16] and in test [17] was “inactive” in each case. The max activation in test [9] was -1.65%.
Consider `CCOCCOCCOC(C)=O`, for which the call in [1], in test [4], in test [18], in test [6] and in [7] was inactive. Besides, the Potency entry in test [5], in [8], in test [12], in test [13], in test [14] and in test [15] was “inactive” in each case. The Potency entry in [16] and in test [17] was “inactive” each time.
In the case of `COC(=O)N/N=C/c1c[n+]([O-])c2ccccc2[n+]1[O-]`, the outcome in [1], in test [2], in [4], in [18], in test [6] and in test [7] was inactive. Moreover, the compound was classed as inactive in test [10] and in test [11]. Besides, the Potency entry in test [5], in [8], in test [13], in test [14], in [15] and in test [16] was “inactive” in each case. Further, the max activation in [9] was -1.2%.
As to `Clc1ccc2c(c1)Nc1ccccc1S2`, the compound was classed as inactive in test [1], in test [4], in test [6] and in test [7]. For the same compound, the Potency entry in test [12] and in test [17] was “inactive” in each case. In addition, the Potency was 3.89 µM (active) in test [13] and 0.347 µM (active) in [15].
With `c1cc2ccc3ccc4ccc5cccc6c(c1)c2c3c4c56`, the activation was 25.1% [at 2.72 µM] in [1] and 3.44% [at 3.27 µM] in [8]. Moreover, the activity change, negative = cytotoxicity in test [4] was 0.555% [at 3.27 µM]; in test [5] it was 14.9% [at 3.27 µM]. Besides, the caspase activation in test [18] was 1.34% [at 3.27 µM]. Also, in test [6], the caspase-3/7 activation was 0.273% [at 3.27 µM]. For the same compound, the activity change, negative = inhibition in [12] was 0.702% [at 4.07 µM]; in test [13] it was -3.91% [at 4.07 µM]; in [14] it was -14.6% [at 4.07 µM]; in test [17], -22.2% [at 4.07 µM]. Further, in test [15], the Potency was 0.2 µM (active).
For the compound `CC/C=C\CCCCCCCCCCOC(C)=O`, the compound was classed as inactive in test [1], in test [4], in [18], in [6] and in test [7]. Also, the Potency result in test [5], in test [12], in [13], in test [14], in test [15] and in test [16] was “inactive” throughout. In addition, the Potency result in [17] was “inactive”.
Turning to `O=S(=O)(O)c1cc(I)c(O)c2ncccc12`, the call in test [1], in [4], in [18], in test [6], in test [10] and in test [11] was inactive. Besides, the Potency entry in test [8], in test [12], in test [13], in test [15] and in [16] was “inactive” each time. For the same compound, the max activation in test [9] is -0.763%.
In the case of `CCCCC(CC)CCC(CC(C)C)OS(=O)(=O)O` (stereo unspecified), the compound was classed as inactive in [1], in [4], in [18], in [6], in test [7] and in test [10]. In addition, the compound was called inactive in test [11]. Moreover, the Potency result in test [8], in test [12], in [15], in test [16] and in test [17] was “inactive” in each case. In test [9], the max activation is -2.27%. Besides, in test [14], the Potency was 31.7 µM (active).
Regarding `O=Cc1ccccc1S(=O)(=O)O`, the compound was called inactive in test [1], in test [4], in test [6] and in test [7]. Besides, the Potency result in test [8], in [12], in [13], in [15] and in test [16] was “inactive” in each case.
